The list is not random: actives were taken first. Their share in the collection is about 0.78%.
RGS4-Gao reg = modulators of RGS4 binding to Galphao, primary screen, biochemical, multiplexed bead flow cytometry | Guanine nucleotide-binding protein G(o) subunit alpha (Homo sapiens), P09471 | actives lie on both sides | binding response (% of control), % at 10 µM | 220,000 tested, 0.33% active; in the data active = binding response below about 49% or above about 150%; inactive = in between;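 also: fluorescent Galphao activated with aluminum fluoride binding bead-coupled RGS4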
Target sequence (P09471 whole entry, looked up): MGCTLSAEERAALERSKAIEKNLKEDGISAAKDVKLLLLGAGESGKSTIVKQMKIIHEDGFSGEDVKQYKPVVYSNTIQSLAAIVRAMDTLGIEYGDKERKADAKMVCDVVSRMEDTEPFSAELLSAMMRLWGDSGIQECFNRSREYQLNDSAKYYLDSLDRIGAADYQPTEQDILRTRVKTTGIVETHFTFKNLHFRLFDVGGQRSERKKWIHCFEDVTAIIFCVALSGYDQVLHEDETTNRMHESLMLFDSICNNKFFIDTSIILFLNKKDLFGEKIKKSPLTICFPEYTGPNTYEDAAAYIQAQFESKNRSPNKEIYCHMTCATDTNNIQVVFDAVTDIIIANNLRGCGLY
RGS16-Gao HTS = modulators of RGS16 binding to Galphao, primary screen, biochemical, human proteins, multiplexed bead flow cytometry; bead-based flow cytometry RGS16-Galphao binding, fluorescence; actives lie on both sides; binding response (% of control), % at 10 µM; 220,000 tested, 0.38% active; AID 1441, 2008;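 also: Galphao activated by GDP with aluminum fluoride before binding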
RGS8-Gao reg = RGS8-Galphao binding modulators, primary screen, biochemical, multiplexed bead flow cytometry. Guanine nucleotide-binding protein G(o) subunit alpha (Homo sapiens), P09471. actives lie on both sides. response (percent of control binding), % at 10 µM. 220,000 tested, 0.34% active. AID 1423, 2008; in the data active = response below about 60% or above about 140%; inactive = in between;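 also: Galphao activated as the GDP aluminium fluoride complex binding bead-coupled RGS8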
RGS7-Gao reg = RGS7-Galphao binding modulators, primary screen, biochemical, multiplexed bead flow cytometry; Guanine nucleotide-binding protein G(o) subunit alpha (Homo sapiens), P09471; actives lie on both sides; binding response (% of control), % at 10 µM; 220,000 tested, 0.35% active; in the data active = binding response below about 49% or above about 150%; inconclusive = no clear call, values can overlap the other calls; inactive = in between;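 also: fluorescent Galphao held in activated GDP-AlF4 state binding bead-coupled RGS7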
RGS-Gao = modulators of RGS–Galpha-o binding, primary screen, biochemical, multiplexed beads, flow cytometry, RGS4/7/8/16/19 | 1,600 tested, 99% active | AID 1504, 2009 | shares compounds with RGS16-Gao HTS | RGS4–Galpha-o binding response, % at 10 µM | multiplexed bead flow cytometry;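 also: fluorescently labeled Galpha-o bound to GDP with aluminium fluoride binding biotinylated RGS beads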
Target sequence (P09471 whole entry, looked up): as above
Target sequence (P49798 whole entry, looked up): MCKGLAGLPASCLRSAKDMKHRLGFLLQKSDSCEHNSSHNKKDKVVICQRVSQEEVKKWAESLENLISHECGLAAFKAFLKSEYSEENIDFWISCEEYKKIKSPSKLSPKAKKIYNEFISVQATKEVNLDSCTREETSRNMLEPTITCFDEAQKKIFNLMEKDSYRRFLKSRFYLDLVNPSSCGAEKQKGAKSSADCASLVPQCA
Avidin counter = disruption of biotin probe capture by avidin, counter-screen for RGS protein interaction modulators, biochemical, flow cytometry, bead-based | 1,700 tested, under 10 active | streptavidin beads, fluorescein-biotin binding | AID 1783, 2009 | inhibition, % at 10 µM | shares compounds with RGS16-Gao HTS;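 active = inhibition above 50%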;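 also: median green fluorescence of gated singlet beads compared with DMSO control wells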
RGS8-Gao confirm = RGS8-Galphao binding modulators, confirmation, biochemical, multiplexed bead flow cytometry, single concentration; shares compounds with RGS16-Gao HTS; bead-based flow cytometry RGS8-Galphao binding, fluorescence; actives lie on both sides; binding response (% of control), % at 10 µM; 1,700 tested, 3% active; AID 1836, 2009; in the data active = binding response below about 72% or above about 130%; inactive = in between;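 also: Galphao activated as GDP AlF4 complex before binding bead RGS8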
RGS7-Gao single = RGS7-Galphao binding modulators, confirmation, biochemical, multiplexed bead flow cytometry, single concentration; shares compounds with RGS16-Gao HTS; bead-based flow cytometry RGS7-Galphao binding; actives lie on both sides; response (percent of control binding), % at 10 µM; 1,700 tested, 7.8% active; in the data active = response below about 75% or above about 130%; inactive = in between;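 also: fluorescent Galphao activated with GDP and aluminum fluoride binding bead-coupled RGS7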
RGS16-Gao conf = modulators of RGS16-Galphao protein binding, confirmation, biochemical, single concentration, multiplexed bead flow cytometry | bead-based flow cytometry; actives lie on both sides | shares compounds with RGS16-Gao HTS | response (% of control binding), % at 10 µM | 1,700 tested, 4% active; in the data active = response below about 74% or above about 130%; inactive = in between;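 also: Galphao activated as the GDP aluminium fluoride complex binding bead-coupled RGS16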
RGS4-Gao single = modulators of RGS4-Galphao protein binding, confirmation, biochemical, single concentration, multiplexed bead flow cytometry. actives lie on both sides. binding response (% of control), % at 10 µM. 1,700 tested, 4% active. shares compounds with RGS16-Gao HTS; in the data active = binding response below about 74% or above about 130%; inactive = in between
RGS19-Gao single = regulators of RGS19-Galphao binding, confirmation, biochemical, single point, multiplexed bead flow cytometry; shares compounds with RGS16-Gao HTS; bead-based flow cytometry RGS19-Galphao binding; actives lie on both sides; response (percent of control binding), % at 10 µM; 1,700 tested, 5% active; AID 1841, 2009; in the data active = response below about 50% or above about 160%; inactive = in between
Numbers stand for hits; [ ] = dose if it differs, or a comment. Unless noted, no rule for the calls is given here.

For O=C(O)C[C@@H]1C(=O)O[C@@H]2C(COC(=O)c3cc(O)c(O)c(O)c3)O[C@@H](OC(=O)c3cc(O)c(O)c(O)c3)[C@@H](OC(=O)c3cc(O)c(O)c4c3[C@H]1[C@H](O)C(=O)O4)[C@H]2OC(=O)c1cc(O)c(O)c(O)c1 (stereo partly drawn) the results were RGS4-Gao reg 2.5, RGS16-Gao HTS inactive, RGS8-Gao reg 38, RGS7-Gao reg inconclusive, Avidin counter inactive, RGS8-Gao confirm 39, RGS7-Gao single -12, RGS16-Gao conf 39, RGS4-Gao single -0.5 and RGS19-Gao single 42.
Screening CCOC(=O)c1cc(OCC(=O)NC(C)C(C)C)cc(C(=O)OCC)c1 (stereo not drawn) returned RGS4-Gao reg -31, RGS16-Gao HTS -19, RGS8-Gao reg 6.1, RGS7-Gao reg -9.7, Avidin counter inactive, RGS8-Gao confirm inactive, RGS7-Gao single inactive, RGS16-Gao conf inactive, RGS4-Gao single inactive and RGS19-Gao single inactive.
Screening CC(C)OC(=O)CSc1nnc(-c2cnccn2)n1Cc1ccco1 returned RGS4-Gao reg inactive, RGS16-Gao HTS inactive, RGS8-Gao reg inactive and RGS7-Gao reg inactive.
Screening COC(=O)c1ccccc1OCCCCN1CC(C)OC(C)C1 (stereo not drawn) returned RGS4-Gao reg inactive, RGS16-Gao HTS inactive, RGS8-Gao reg inactive, RGS7-Gao reg 254.2[activator], RGS-Gao 113.0, Avidin counter inactive, RGS8-Gao confirm inactive, RGS7-Gao single 58.8, RGS16-Gao conf inactive, RGS4-Gao single 69.5 and RGS19-Gao single 45.8.
For Cc1nc(NC(=O)c2ccco2)sc1C(=O)Nc1ccc(Br)cc1 the results were RGS4-Gao reg inactive, RGS16-Gao HTS inactive, RGS8-Gao reg inactive and RGS7-Gao reg inactive.
`COc1ccc(NC(=O)c2[nH]c(C)c(C(C)=O)c2C)cc1S(=O)(=O)Nc1ccc(Br)cc1` gave RGS4-Gao reg inactive, RGS16-Gao HTS inactive, RGS8-Gao reg inactive and RGS7-Gao reg inconclusive.
Screening O=C(NC1(C(F)(F)F)NC(=O)N(Cc2cccnc2)C1=O)c1ccccc1 (stereo not drawn) returned RGS4-Gao reg 46, RGS16-Gao HTS inactive, RGS8-Gao reg 52, RGS7-Gao reg 42, Avidin counter inactive, RGS8-Gao confirm inactive, RGS7-Gao single inactive, RGS16-Gao conf inactive, RGS4-Gao single inactive and RGS19-Gao single inactive.
Screening O=C(CCN1CCN(C/C=C/c2ccccc2)CC1)Nc1ccccc1F returned RGS4-Gao reg inactive, RGS16-Gao HTS inactive, RGS8-Gao reg inactive and RGS7-Gao reg inactive.
Screening CN(C)S(=O)(=O)c1cccc(NC(=S)N(CCC#N)Cc2cccnc2)c1 returned RGS4-Gao reg inactive, RGS16-Gao HTS inactive, RGS8-Gao reg inactive and RGS7-Gao reg inactive.
For Cc1ccc(C(=O)N/N=C/C=C/c2ccccc2)o1 the results were RGS4-Gao reg inactive, RGS16-Gao HTS inactive, RGS8-Gao reg inactive, RGS7-Gao reg 229.9[activator], RGS-Gao 112.8, Avidin counter inactive, RGS8-Gao confirm inactive, RGS7-Gao single inactive, RGS16-Gao conf inactive, RGS4-Gao single inactive and RGS19-Gao single inactive.
`COc1ccccc1NC(=O)CN1CCN(CC(=O)Nc2ccc(Cl)c(C(F)(F)F)c2)CC1` gave RGS4-Gao reg inactive, RGS16-Gao HTS inactive, RGS8-Gao reg inactive and RGS7-Gao reg inactive.
Screening CC(C)CCNC1=NCCCCC1 returned RGS4-Gao reg inactive, RGS16-Gao HTS inactive, RGS8-Gao reg inactive and RGS7-Gao reg inactive.
`C#CCNC(=O)C1=C[C@H](C2CCCCC2)[C@@H](CCCO)[C@H](OCC)O1` gave RGS4-Gao reg inactive, RGS16-Gao HTS inactive, RGS8-Gao reg 44, RGS7-Gao reg 38, RGS-Gao 52, Avidin counter inactive, RGS8-Gao confirm inactive, RGS7-Gao single inactive, RGS16-Gao conf inactive, RGS4-Gao single inactive and RGS19-Gao single inactive.
Screening CCN(CCCNC(=O)CN(C)S(=O)(=O)c1cccc2nsnc12)c1cccc(C)c1 returned Avidin counter inactive, RGS8-Gao confirm inactive, RGS7-Gao single inactive, RGS16-Gao conf inactive, RGS4-Gao single inactive and RGS19-Gao single inactive.
Screening COc1ccccc1NC(=O)C1=C(C)NC(=O)NC1c1cc(C)cs1 (stereo not drawn) returned RGS4-Gao reg 202[activator], RGS16-Gao HTS inactive, RGS8-Gao reg 167[activator], RGS7-Gao reg 189[activator], Avidin counter inactive, RGS8-Gao confirm inactive, RGS7-Gao single inactive, RGS16-Gao conf inactive, RGS4-Gao single inactive and RGS19-Gao single inactive.
O=C(NCCc1nnc2ccc(NCC3CCCO3)nn12)c1ccccc1 (stereo not drawn) was read as RGS4-Gao reg inactive, RGS16-Gao HTS inactive, RGS8-Gao reg inactive and RGS7-Gao reg inactive.
`Cc1ccc(-n2c(SCC(=O)NCc3ccco3)nc3c([nH]c4ccccc43)c2=O)cc1` gave RGS4-Gao reg -3.0, RGS16-Gao HTS -4.2, RGS8-Gao reg 6.5, RGS7-Gao reg -11, Avidin counter inactive, RGS8-Gao confirm inactive, RGS7-Gao single inactive, RGS16-Gao conf inactive, RGS4-Gao single inactive and RGS19-Gao single inactive.
Screening O=C(CSc1n[nH]c(-c2ccccc2O)n1)N1CCOCC1 returned RGS4-Gao reg inactive, RGS16-Gao HTS inactive, RGS8-Gao reg inactive and RGS7-Gao reg inactive.
For O=C(CCc1nnc(C2CCCCC2)o1)NCc1ccc(F)c(F)c1 the results were RGS4-Gao reg inactive, RGS16-Gao HTS inactive, RGS8-Gao reg inactive and RGS7-Gao reg inactive.
O=C(COc1ccccc1C(=O)N/N=C\c1ccc(O)c(O)c1)N/N=C/c1ccc(O)c(O)c1 was read as RGS4-Gao reg 17, RGS16-Gao HTS 16, RGS8-Gao reg 37, RGS7-Gao reg 14, Avidin counter inactive, RGS8-Gao confirm 61, RGS7-Gao single 21, RGS16-Gao conf 60, RGS4-Gao single 54 and RGS19-Gao single inactive.

Screening data as filed in PubChem.
